The campaign covered roughly 16,000 compounds. About 5,100 (32%) were called active. Roughly 25% stayed inconclusive and do not appear here. Calls follow the shape of the dose curve; as a rule, active = well fitted curve in the direction sought with a large enough effect; inconclusive = small, poorly fitted or top-dose-only effect, or effect the other way; inactive = no such curve, though single readings can be large or run the other way. The list shows a part of the results.
Each compound was assayed against Cytochrome P450 3A4 (Homo sapiens) (UniProt P08684) (assay: Cytochrome panel assay with activity outcomes). Conditions: recombinant CYP, pro-luciferin dealkylation, luminescence, p450-cyp3a4; series mostly up to 57.1 µM; activity, negative = inhibition: at the top concentration.
% is scaled to controls: 0 for no effect and ±100 for the full control effect.

Sequence of Cytochrome P450 3A4 (Homo sapiens) (P08684 whole entry, looked up): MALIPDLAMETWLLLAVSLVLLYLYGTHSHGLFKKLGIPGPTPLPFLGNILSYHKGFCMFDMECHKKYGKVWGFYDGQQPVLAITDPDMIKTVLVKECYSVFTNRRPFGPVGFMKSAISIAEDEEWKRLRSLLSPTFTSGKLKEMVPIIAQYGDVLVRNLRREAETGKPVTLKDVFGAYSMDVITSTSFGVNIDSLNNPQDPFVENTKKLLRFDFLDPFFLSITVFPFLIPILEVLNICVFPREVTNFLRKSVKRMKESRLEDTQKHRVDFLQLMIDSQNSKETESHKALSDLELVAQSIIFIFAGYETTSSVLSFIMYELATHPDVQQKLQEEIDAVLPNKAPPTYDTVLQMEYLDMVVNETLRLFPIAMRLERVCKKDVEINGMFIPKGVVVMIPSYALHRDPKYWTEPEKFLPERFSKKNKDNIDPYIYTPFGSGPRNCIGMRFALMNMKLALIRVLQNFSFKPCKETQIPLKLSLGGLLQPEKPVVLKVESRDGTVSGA

Compound | AC50 | activity, negative = inhibition
COc1ccc2nc(N3C(=O)CC(Cc4ccc(Cl)cc4)C3=O)sc2c1 (centres undefined) |  | 20.7% (inactive)
CN(C)c1ccc(-c2nc(NCCc3cnc[nH]3)c3ccccc3n2)cc1 | 2.51 µM (active) | 
CN(C)c1ccc(-c2cc(NCc3ccccc3)ncn2)cc1 | 15.8 µM (active) | 
CN(C)c1cc(=O)n2c(n1)SCCC2 |  | -1.72% [at 2.29 µM] (inactive)
CN(C)CCNC(=O)Cn1nc(-c2ccc(Cl)cc2)ccc1=O |  | -11.8% (inactive)
O=C(c1ccccc1)c1nn(-c2ccccc2)c(=O)cc1C(F)(F)F |  | 32.3% (inactive)
Cc1ccc(-c2ncccc2OC(=O)C23CC4CC(CC(C4)C2)C3)cc1 |  | -12.5% [at 2.29 µM] (inactive)
CS(=O)(=O)N1CCC2(CCN(Cc3nccs3)CC2)CC1 |  | -3.65% (inactive)
OCC1CCCN(Cc2ccc(-c3ccccc3)cc2)C1 (centres undefined) |  | -6.47% (inactive)
O=P(O)(CCP(=O)(O)c1ccccc1)c1ccccc1 |  | -3.78% [at 11.4 µM] (inactive)
Nc1ccc(S(=O)(=O)NCc2nccs2)cc1 |  | -10.4% [at 11.4 µM] (inactive)
COc1ccc(/C=N/N(C(C)=O)c2nc(-c3ccc(C)cc3)cs2)cc1 | inactive | 
COc1ccc2c(Cl)c(-c3nnco3)sc2c1 | 7.08 µM (active) | 
CCC(=O)Nc1ccc(/C(C)=N\NS(=O)(=O)c2ccc(C)cc2)cc1 |  | -25.1% [at 2.29 µM] (inactive)
Cc1ccc(C2=NN(S(C)(=O)=O)C(c3cccs3)C2)cc1 (centres undefined) |  | -2.01% [at 2.29 µM] (inactive)
O=C(O)C1C2C=CC(C2)C1C(=O)N1CCN(C/C=C/c2ccccc2)CC1 (centres undefined) |  | -12.1% (inactive)
Cn1cccc1/C=N/NC(=O)c1sc2ccccc2c1Cl | 8.91 µM (active) | 
Cc1ccc(C(=O)C(OC(=O)CN2C(=O)c3ccccc3C2=O)c2ccccc2)cc1 (centres undefined) | 7.94 µM (active) | 
O=C(O)CC1(C(=O)O)CCCCC1 |  | -15.2% [at 11.4 µM] (inactive)
CS(=O)(=O)N1CCC2(CCN(C(=O)Nc3cccc(C#N)c3)CC2)CC1 |  | -0.782% (inactive)
Cc1noc(C)c1-c1cncnc1NCc1ccccc1 | 2 µM (active) | 
Cc1nn(Cc2ccccc2Cl)c(C)c1NC(=O)CCCn1nc(C)c([N+](=O)[O-])c1C | 2.51 µM (active) | 
CC(Sc1nnc(C(C)N(C)C)n1-c1ccc(Cl)cc1)C(=O)Nc1ccc2c(c1)OCO2 (centres undefined) | 0.891 µM (active) | 
Cc1cnc(CNc2ncncc2-c2ccccc2CN(C)C)cn1 | 3.16 µM (active) | 
COc1ccc(-c2nn(-c3ccccc3)cc2/C=N/NC(=O)c2ccc3c(c2)OCO3)cc1 | 5.01 µM (active) | 

Compound | AC50 | activity, negative = inhibition
CCOC(=O)N1CCN(C(=O)CSCc2ccc(Cl)cc2)CC1 | 4.47 µM (active) | 
Cc1ccc(C)n1CCN1CCN(CC(=O)Nc2cc(C(F)(F)F)ccc2Cl)CC1 | 25.1 µM (active) | 
O=C1C=C(NCCc2cc(Br)c(O)c(Br)c2)C(=O)c2ncccc21 | 3.16 µM (active) | 
CS(=O)(=O)Nc1cccc(-c2ccc3ncnc(NCc4cccnc4)c3c2)c1 | 0.398 µM (active) | 
COc1ccc2c(CC(=O)NCC3CCC(C(=O)O)CC3)cc(=O)oc2c1 (centres undefined) |  | -1.71% (inactive)
O=C(O)c1ccccc1N/N=C\c1ccnc2ccccc12 |  | -0.0882% [at 2.29 µM] (inactive)
CC1CC(C)CN(C(=O)CSc2nnc(CSc3ncccn3)n2C)C1 (centres undefined) |  | 3.75% [at 2.29 µM] (inactive)
O=C(O)CP(=O)(O)O | inactive | 
c1ccc2c(c1)C(=Nc1ccc(N=C3c4ccccc4-c4ccccc43)cc1)c1ccccc1-2 |  | -5.03% [at 11.4 µM] (inactive)
CN(C)c1ccc(-c2nccc(NCc3cccs3)n2)cc1 | 12.6 µM (active) | 
CNCCc1ccccn1 |  | -3.54% [at 25.6 µM] (inactive)
CC1(C)O[C@@H]2O[C@H]([C@H](O)CO/N=C3/[C@H]4O[C@@H]4[C@@H](O)[C@H]4[C@H]3CCn3c(=O)n(-c5ccccc5)c(=O)n34)[C@@H](O)[C@@H]2O1 |  | -8.83% [at 11.4 µM] (inactive)
CCCc1ccc(Oc2cc(C)nc(N3CCOCC3)n2)cc1 |  | 28.4% [at 0.457 µM] (inactive)
Cc1cc(C)cc(NC(=O)CCc2nc3ccccc3[nH]2)c1 | 2.82 µM (active) | 
C[C@H](O)[C@H](O)[C@@H]1CNc2nc(N)[nH]c(=O)c2N1 |  | -6.18% (inactive)
CCc1ccccc1NC(=S)NCc1ccc2c(c1)OCO2 | 4.47 µM (active) | 
CC(C)Cn1cnc2c(Sc3c([N+](=O)[O-])ncn3C)nc(N)nc21 |  | -7.97% [at 11.4 µM] (inactive)
COc1ccc(C(=O)NC2CCN(C(=S)Nc3cccc(C)c3)CC2)cc1 | 15.8 µM (active) | 
CC(C)NC(=O)COC(=O)c1cc(=O)[nH]c2ccccc12 |  | 1.83% [at 2.29 µM] (inactive)
O=[N+]([O-])c1ccc(C2CCCC/C2=N\OCc2cccc(F)c2)c([N+](=O)[O-])c1 (centres undefined) | 14.1 µM (active) | 
CCOc1cc2c(C)cc(=O)oc2cc1Cl |  | -19.3% (inactive)
CC(C)=CCC/C(C)=C/CO/N=C1/[C@H]2O[C@@H]2[C@@H](O)[C@H]2[C@H]1CCn1c(=O)n(-c3ccccc3)c(=O)n12 |  | -17.8% [at 11.4 µM] (inactive)
CC(=O)OCc1c(C(F)(F)F)nn(C)c1Sc1ccccc1 |  | -22.5% (inactive)
Cc1nc(SCC(=O)c2cc3ccccc3oc2=O)c(C#N)c(C)c1C(=O)Nc1ccccc1 |  | 25.5% (inactive)
CCOCCCN1C(=O)CN(C2CCCCCC2)C(=O)C1c1ccc(OC)cc1 (centres undefined) | 12.6 µM (active) | 

Compound | AC50 | activity, negative = inhibition
COCCNC(=O)c1sc2nc(-c3ccccc3)cn2c1C |  | -8.11% (inactive)
O=C(Nc1ccc2c(c1)OCCO2)c1cc2sccc2n1Cc1ccc(F)cc1 | 5.01 µM (active) | 
CC1=NCC[N@@+]1(CCc1ccccc1)Cc1ccccc1 |  | -18.6% [at 11.4 µM] (inactive)
COc1ccc(Cc2nc3ccc(S(=O)(=O)N4CCOCC4)cc3[nH]2)cc1OC | 12.6 µM (active) | 
COc1cc2c3c(c1OC)C1(C=CC(=O)C=C1)CC3N(C(=O)c1ccccc1)CC2 (centres undefined) |  | 1.64% (inactive)
CC1(C)Cc2c(C#N)c(SCc3ccccc3)nc(N3CCOCC3)c2CO1 | 25.1 µM (active) | 
Clc1ccc(/C=N/Nc2nnc(-c3ncc[nH]3)c3ccccc23)cc1 | 15.8 µM (active) | 
CO[C@H]1C=CO[C@]2(C)Oc3c(C)c(O)c4c(O)c(c5c(c4c3C2=O)NC2(CCN(CC(C)C)CC2)N=5)=NC(=O)C(C)=CC=C[C@@H](C)[C@@H](O)[C@@H](C)[C@@H](O)[C@@H](C)[C@@H](OC(C)=O)[C@@H]1C |  | -16.2% [at 25.6 µM] (inactive)
COc1cc(OC)cc(C(=O)NCC(=O)OC2CCOC2=O)c1 (centres undefined) | 25.1 µM (active) | 
Nc1nc(SCc2ccccc2Cl)cc(C(=O)O)n1 |  | -1.56% [at 11.4 µM] (inactive)
OC[C@@H]1O[C@@H](n2cnc3c(NC4CCCCC4)ncnc32)[C@@H](O)[C@H]1O |  | -10.8% (inactive)
CCCCN1C(=O)C(NC(=O)c2cccnc2)(C(F)(F)F)C2=C1CC(C)(C)CC2=O (centres undefined) | 7.94 µM (active) | 
Cn1sc(NC(=O)c2ccccc2Cl)nc1=O |  | -14.4% (inactive)
CC(=O)Nc1ccc([N+](=O)[O-])cn1 |  | 3.23% (inactive)
COc1cccc(Nc2ncc3nc(C)c(=O)n(-c4ccccc4)c3n2)c1 | 15.8 µM (active) | 
CCC/C=C(\CCC)C(NC(=O)c1ccc(C(=O)OC)cc1)c1ccc(C(=O)OC)cc1 (centres undefined) | 15.8 µM (active) | 
COC(=O)c1[nH]c2cccc(OC)c2c1NC(=O)CN(C)CC1OCCO1 |  | -7.49% (inactive)
O=C(N[C@@H](c1ccccc1)[C@@H]1C[C@H]1C(=O)O)OCc1ccccc1 |  | -15.8% (inactive)
CCCCc1cc2ccccc2c(OCCN(C)C)n1 |  | -17.9% [at 25.6 µM] (inactive)
O=S(=O)(Nc1ccc(Cc2ccncc2)cc1)c1ccc(Br)cc1 | 0.355 µM (active) | 
CO/N=C(\C(=O)N[C@@H]1C(=O)N2C(C(=O)O)=C(COC(N)=O)CS[C@@H]12)c1ccco1 |  | 18.5% [at 25.6 µM] (inactive)
CCC(C)N1C(=O)S/C(=C/c2ccc(Sc3nc4ccccc4[nH]3)o2)C1=O (centres undefined) | 1.12 µM (active) | 
Cn1c(CNS(=O)(=O)c2ccc(F)cc2)n[nH]c1=S |  | -10.2% (inactive)
CC(=O)CSc1nnc(Cc2ccc([N+](=O)[O-])cc2)o1 |  | 7.56% [at 2.29 µM] (inactive)
C[C@@H](C(=O)NCc1ccc(S(C)(=O)=O)cc1)[C@@H]1C[C@@]1(C)[C@@H](NC(=O)OCc1ccccc1)c1ccccc1 | 1 µM (active) | 

Compound | AC50 | activity, negative = inhibition
Cc1cccc2c(SCC(=O)NCC3CCCO3)nc(-c3ccc(F)cc3)nc12 (centres undefined) |  | -23.2% (inactive)
CCC(C)NC(=O)Cn1cnc2sc(C)cc2c1=O (centres undefined) |  | -19.8% (inactive)
CC(=O)CCCCn1c(=O)c2c(ncn2C)n(C)c1=O |  | -0.936% [at 25.6 µM] (inactive)
CN(C)[C@H]1C(=O)C(C(=O)NCN2CCCC2)=C(O)[C@]2(O)C(=O)C3=C(O)c4c(O)cccc4[C@](C)(O)[C@H]3C[C@H]12 |  | -6.5% [at 11.4 µM] (inactive)
Clc1ccccc1CSc1nnc(/C=C/c2ccccc2)o1 |  | -23.3% (inactive)
COc1ccc(C2=NOC(C(=O)NCc3ccco3)C2)cc1OC (centres undefined) |  | -25.1% (inactive)
O=C(NCC1COc2ccccc2O1)C1C2C=CC3(CN(Cc4cccs4)C(=O)C13)O2 (centres undefined) |  | -13.1% [at 2.29 µM] (inactive)
COC(=O)N1CCC2(CC1)CN(C(=O)Nc1cccc(C#N)c1)C2 |  | 13.1% (inactive)
Cc1c(NC(=O)CSc2nnc3c4ccccc4n(CCc4ccccc4)c3n2)c(=O)n(-c2ccccc2)n1C | 10 µM (active) | 
COCCNc1cc(-c2c(C)noc2C)ncn1 |  | 10.1% (inactive)
CCOC(=O)N1CCN(C(=O)CNCc2cccs2)CC1 |  | -4.69% (inactive)
C/C(N)=C(/C#N)C(=O)CSc1nnc(COc2cc(C)ccc2C)o1 | 3.55 µM (active) | 
CN(C)Cc1ccccc1-c1cncnc1NC1CC1 | 12.6 µM (active) | 
O=C1Nc2ccccc2C(O)(C(=O)NCc2ccc3c(c2)OCO3)N1c1ccc(Cl)c(Cl)c1 (centres undefined) | 0.126 µM (active) | 
COc1ccc(CNC(=O)C2CC(c3cccc([N+](=O)[O-])c3)=NO2)cc1 (centres undefined) | 6.31 µM (active) | 
C[C@H](CN(C)C)C(=O)c1ccccc1C(=O)O |  | -12.4% [at 11.4 µM] (inactive)
CSc1nc2c(c(C(F)(F)F)n1)CC(C)CC2 (centres undefined) |  | -5.33% (inactive)
COc1ccccc1CN1CCC2(CC1)CCN(C(=O)c1c(C)noc1C)CC2 |  | -14.3% (inactive)
COc1ccc(-c2ccc(=O)n(CC(=O)Nc3nnc(C(C)C)s3)n2)cc1OC |  | -18% (inactive)
CN1CCN(c2cc(-c3ccccc3C(F)(F)F)ncn2)CC1 |  | 11.3% (inactive)
O=C(c1cnccn1)N1CCC2(CC1)CN(Cc1nccs1)C2 |  | 3.93% (inactive)
COc1cc2c(cc1OC)CN(C(=S)Nc1ccccc1)CC2 | 12.6 µM (active) | 
CC(=O)OCCCN1c2ccccc2Nc2nnc(-c3ccccc3)cc21 | 12.6 µM (active) | 
O=C1CC2(CCCC2)CC(=O)N1CCCCNC[C@H]1COc2ccccc2O1 | 0.631 µM (active) | 

From PubChem BioAssay AID1851 (National Center for Advancing Translational Sciences (NCATS), 2009)
